Source: PubChem BioAssay
The sample as a whole holds a higher share of hits than the screen did.
HT1080 IDH1KD tx: kills HT-1080 cells with IDH1 knockdown; HT-1080 IDH1 knockdown viability, ATP luminescence, 48 h; Potency, µM (titrated, usually from 46.1 µM), for the others: top-dose activity, negative = toxicity, usual class: cytotoxic; 360,000 tested, 2% active;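 also: potency is read from the fitted curve at half-maximal effect; 0% = DMSO wells and -100% = cell-free medium wells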
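Viability of IDH1-knockdown HT-1080 fibrosarcoma cells was assessed by CellTiter-Glo after 48 h at 37 °C with titrated compound; concentration-effect curves were classified by fit quality and response size.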
TDP1 cell noCPT: qHTS for Inhibitors of human tyrosyl-DNA phosphodiesterase 1 (TDP1): qHTS in cells in absence of CPT | Potency, µM (series often up to 46.2 µM), for the others: top-dose activity change, negative = growth inhibition, usual class: inhibitors | AID 686978, 2013 | DT40 Tdp1-/- hTDP1 cells, no CPT, ATP luminescence, 48 h | 420,000 tested, 15% active; also: potency is read from the fitted curve at half-maximal effect; nearly all actives have a fitted effect of over 55% in size
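Chicken DT40 Tdp1-/- cells stably complemented with human TDP1 were seeded at 400 cells/well with DMSO in place of 20 nM camptothecin. After compound pinning, cells grew at least 48 hr at 37 °C; viability read by CellTiter-Glo luminescence.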
ALOX12 inh: blocks human arachidonate 12S-lipoxygenase | purified 12hLO, xylenol orange hydroperoxide absorbance | AID 1671190 | P18054 | Potency, µM (series often up to 108 µM), without a hit: top-dose activity change, negative = inhibition, most hits filed as inhibitors | 580,000 tested, 1.1% active; also: potency is read from the fitted curve at half-maximal effect
Target sequence (P18054 whole entry, looked up): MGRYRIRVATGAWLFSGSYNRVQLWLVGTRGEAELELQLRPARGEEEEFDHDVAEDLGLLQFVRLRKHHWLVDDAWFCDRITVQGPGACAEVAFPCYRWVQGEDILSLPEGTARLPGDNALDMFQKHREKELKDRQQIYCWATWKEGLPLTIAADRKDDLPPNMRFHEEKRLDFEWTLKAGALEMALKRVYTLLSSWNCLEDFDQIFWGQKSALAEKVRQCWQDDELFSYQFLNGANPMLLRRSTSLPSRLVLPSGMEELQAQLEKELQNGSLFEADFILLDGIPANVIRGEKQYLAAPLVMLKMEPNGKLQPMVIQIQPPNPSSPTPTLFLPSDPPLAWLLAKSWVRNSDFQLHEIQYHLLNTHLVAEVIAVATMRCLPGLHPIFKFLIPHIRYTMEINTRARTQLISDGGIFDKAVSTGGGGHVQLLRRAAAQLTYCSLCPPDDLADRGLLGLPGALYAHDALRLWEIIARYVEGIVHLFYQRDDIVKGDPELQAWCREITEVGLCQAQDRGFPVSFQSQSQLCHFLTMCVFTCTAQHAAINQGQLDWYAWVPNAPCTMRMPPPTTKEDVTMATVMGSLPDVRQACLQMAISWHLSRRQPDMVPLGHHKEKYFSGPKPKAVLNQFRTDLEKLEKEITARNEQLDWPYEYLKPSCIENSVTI
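Purified human 12hLO (150 nM final) in 25 mM Hepes, 0.01% Triton X-100, pH 7.0 was preincubated 15 min at room temperature with compound. Then 40 uM arachidonic acid was added, 30 min. Hydroperoxide was read by Fe-XO absorbance ratio 573/405 nm.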
IL1B secr inh: blocks inflammasome-driven IL-1 beta release; activity change, % at 57.5 µM; THP-1 LPS/ATP IL-1B secretion, AlphaLISA, 16 h; hits give low values; 360,000 tested, 4.7% active; in the data active = activity change below about -50%; inconclusive = mostly about -30% to -49%
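Secreted IL-1B measured by AlphaLISA bead assay after 16 h compound exposure of THP-1 cells; compounds (final up to 57.5 uM) added 1 h before LPS (250 ng/mL) and ATP (1.25 mM) stimulation; lower signal means less secretion.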
HT1080NT lethal: kills 2HG-producing HT-1080-NT fibrosarcoma cells; 360,000 tested, 1.6% active; Potency, µM (titrated, usually from 46.1 µM), without a hit: top-dose activity, negative = less viability, actives largely listed as cytotoxic; HT-1080-NT fibrosarcoma viability, CellTiter-Glo ATP luminescence, 48 h;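 also: NT is the 2HG producing partner of a matched IDH1 knockdown line; potency is read from the fitted curve at half-maximal effect; 0% = DMSO-treated cells and -100% = media-only wells without cells; nearly all actives have a fitted effect of over 55% in size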
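Viability by CellTiter-Glo luminescence after 48 h compound exposure at 37C of HT-1080-NT cells (750/well, RPMI, 5% FBS). % activity scaled between DMSO wells and medium-only wells, then curve-fitted and categorized by curve class.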
TDP1 cell CPT: DT40-hTDP1 cell growth loss with CPT; AID 686979; 420,000 tested, 12% active; chicken DT40 Tdp1-/-;hTDP1 cells + 20 nM CPT, ATP luminescence, 48 h; Potency, µM (top dose mostly 46.2 µM), for inactives: at the highest dose activity change, negative = growth inhibition, hits mostly inhibitors; also: potency is read from the fitted curve at half-maximal effect; nearly all actives have a fitted effect of over 55% in size
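Chicken DT40 Tdp1-/- cells stably complemented with human TDP1 were seeded at 400 cells/well in medium containing 20 nM camptothecin, exposed to pin-transferred compounds, and grown at 37 °C for at least 48 hr. Viability was read as ATP luminescence.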
Active calls of the source: *; [ ] = remark or other dose. Unless noted, calls follow the shape of the dose curve; as a rule, active = well fitted curve in the direction sought with a large enough effect; inconclusive = small, poorly fitted or top-dose-only effect, or another doubt; inactive = no such curve, though single readings can be large; an effect the other way counts as inactive or inconclusive. Unless noted, % is scaled to controls: 0 for no effect and ±100 for the full control effect.

COc1cc(NC(=O)CSCc2cnn(-c3ccccc3)c2-n2cccc2)cc(OC)c1 was read as HT1080 IDH1KD tx -22%, TDP1 cell noCPT 15µM*, ALOX12 inh 2%, IL1B secr inh -9, HT1080NT lethal -4% and TDP1 cell CPT inconclusive.
Screening COc1ccc2oc(=O)c(C(=O)NCCc3c(C)[nH]c4ccccc34)cc2c1 returned ALOX12 inh -6%.
Screening BrC(=C\c1ccccc1)/C=N/N1CCN(c2ccccn2)CC1 returned HT1080 IDH1KD tx -27%, TDP1 cell noCPT 2.6µM*, ALOX12 inh 1%, IL1B secr inh -85*, HT1080NT lethal -3% and TDP1 cell CPT 0.33µM*.
COc1cc(CN(C)C2CCOc3ccccc32)ccc1F (stereo not drawn) was read as ALOX12 inh 49%[176 µM].
For Cc1cccn2c(=O)c(C=O)c(N3CCN(C)CC3)nc12 the results were HT1080 IDH1KD tx 18%, TDP1 cell noCPT 2%, ALOX12 inh -3%, IL1B secr inh 17, HT1080NT lethal 9% and TDP1 cell CPT 17%.
Screening CCOC(=O)CN1CCCc2nc(C)c(C)cc21 returned ALOX12 inh -12%.
`O=C(CCCOc1ccc(Cl)cc1Cl)N/N=C/c1ccc(Cl)cc1` gave HT1080 IDH1KD tx inconclusive, TDP1 cell noCPT 23µM*, ALOX12 inh -17%, IL1B secr inh inconclusive, HT1080NT lethal inconclusive and TDP1 cell CPT inconclusive.
Screening COc1ccc(C(=O)c2nc3c(n2O)CCCCC3)cc1 returned HT1080 IDH1KD tx 14%, TDP1 cell noCPT -8%, ALOX12 inh inconclusive, IL1B secr inh -3, HT1080NT lethal 16% and TDP1 cell CPT -11%.
For CCN(CC)CCN(C(=O)c1ccc(C(=O)c2ccccc2)cc1)c1nc2cc3c(cc2s1)OCO3 the results were HT1080 IDH1KD tx -6%, TDP1 cell noCPT inconclusive, ALOX12 inh 10%, IL1B secr inh -55*, HT1080NT lethal -12% and TDP1 cell CPT inconclusive.
For Cc1ccc(-c2nc(CSc3nnc(NCc4ccccc4)s3)co2)cc1 the results were ALOX12 inh 10%.
For CC(=O)Nc1ccc(C2=NNC(=Nc3ccc(S(=O)(=O)N4CCOCC4)cc3)SC2)cc1 the results were HT1080 IDH1KD tx inconclusive, TDP1 cell noCPT inconclusive, ALOX12 inh -21%, IL1B secr inh -52*, HT1080NT lethal -22% and TDP1 cell CPT inconclusive.
CN(CCCNC(=O)c1ccc2n[nH]nc2c1)Cc1ccccc1 was read as ALOX12 inh 4%.
Screening Cc1cc(OCc2nn[nH]n2)c2c(C)c(C)c(=O)oc2c1 returned ALOX12 inh -19%.
For COc1ccc(NC(=O)c2oc3ccccc3c2NC(=O)Cc2coc3ccc(C)cc23)cc1 the results were TDP1 cell noCPT inconclusive, ALOX12 inh 3% and TDP1 cell CPT -24%.
`COc1ccc(CN2C(=O)[C@@H]3C[C@@H](O)CN3C3(CN(C(C)C)C3)C2=O)cc1` gave ALOX12 inh 7%[176 µM].
For COc1ccc(C(=O)NCc2nnc(SCC(=O)Nc3nc4ccc(C)cc4s3)o2)cc1OC the results were HT1080 IDH1KD tx -18%, TDP1 cell noCPT 2.3µM*, ALOX12 inh -13%, IL1B secr inh 24, HT1080NT lethal -8% and TDP1 cell CPT 4.1µM*.
`COCc1cccc(-c2n[nH]c3c2CC(=O)N(CCOc2ccccc2)C3)c1` gave ALOX12 inh 4%[176 µM].
C=CCNC(=S)N/N=C/c1ccc(C)cc1C was read as HT1080 IDH1KD tx 16µM*, TDP1 cell noCPT 5.2µM*, ALOX12 inh inconclusive, IL1B secr inh -10, HT1080NT lethal 23µM* and TDP1 cell CPT 5.2µM*.
Screening COc1ccccc1CNC(=O)C1CCCN(c2nnc(-n3c(C)ccc3C)s2)C1 (stereo not drawn) returned TDP1 cell noCPT inconclusive, ALOX12 inh -7% and TDP1 cell CPT 16µM*.
Cc1c(NC(=S)N/N=C/c2ccc(Br)cc2)c(=O)n(-c2ccccc2)n1C was read as HT1080 IDH1KD tx -9%, TDP1 cell noCPT -25%, ALOX12 inh inconclusive, IL1B secr inh -21, HT1080NT lethal -13% and TDP1 cell CPT inconclusive.
Screening Cc1cccc2sc(N(CCCN(C)C)C(=O)c3cccc(F)c3)nc12 returned ALOX12 inh -30%.
`COc1cc(CNc2nc3ccccc3n2Cc2ccccc2)ccc1O` gave HT1080 IDH1KD tx -9%, TDP1 cell noCPT inconclusive, ALOX12 inh 12%, IL1B secr inh 3, HT1080NT lethal -1% and TDP1 cell CPT -30%.
For CC(C)NCC(O)c1ccc(O)c(O)c1 (stereo not drawn) the results were HT1080 IDH1KD tx 10%, TDP1 cell noCPT -24%, ALOX12 inh -23%, IL1B secr inh -25, HT1080NT lethal inconclusive and TDP1 cell CPT inconclusive.
For CCOC(=O)c1c(S(=O)(=O)N2CCc3ccccc32)c(C)n(C)c1C the results were HT1080 IDH1KD tx -4%, TDP1 cell noCPT inconclusive, ALOX12 inh 0%, IL1B secr inh 13, HT1080NT lethal -7% and TDP1 cell CPT 23µM*.
Screening Cc1cc(N2CCC(N(C)C3CCCC3)CC2)nc2cc(O)ccc12 returned HT1080 IDH1KD tx -12%, TDP1 cell noCPT 18µM*, ALOX12 inh inconclusive, IL1B secr inh -22, HT1080NT lethal -24% and TDP1 cell CPT inconclusive.
CCc1cc2c3c(c1)C1(C(=O)N3C(C)(C)C=C2C)C(C#N)=C(N)Oc2[nH]c(=O)[nH]c(=O)c21 (stereo not drawn) was read as HT1080 IDH1KD tx 16µM*, TDP1 cell noCPT 3.3µM*, ALOX12 inh 0%, IL1B secr inh 25, HT1080NT lethal 23µM* and TDP1 cell CPT 3.3µM*.
`CC(NC(=O)Nc1cccc(Cl)c1)C(c1cccs1)N1CCCC1` (stereo not drawn) gave HT1080 IDH1KD tx -1%, TDP1 cell noCPT inconclusive, ALOX12 inh -12%, IL1B secr inh -54*, HT1080NT lethal -5% and TDP1 cell CPT -5%.
COC(=O)c1sc2nc(CSc3ccc(Br)cc3)[nH]c(=O)c2c1C was read as HT1080 IDH1KD tx 0%, TDP1 cell noCPT 21µM*, ALOX12 inh inconclusive, IL1B secr inh 35, HT1080NT lethal 1% and TDP1 cell CPT inconclusive.
COc1cccc(CNC(=O)C2CCN(S(=O)(=O)c3c(C)noc3/C=C/c3cccs3)CC2)c1 was read as TDP1 cell noCPT 23µM*, ALOX12 inh -13% and TDP1 cell CPT inconclusive.
